Targets with a hit are over-represented here; the source holds about 7,900 in all. About 0.6% of all pairs of compound and target were hits.
Key:
Assay in all cases: log2 fold change, soluble protein after heating vs DMSO (PISA); higher = thermal stabilisation; K562 cells, 10 uM, 30 min; active = over 0.2 and 3.5 SD of the protein, either way, in both replicates (recomputed)
[1] = compound: CC[C@@H]1C(=O)N(C)c2cnc(Nc3ccc(C(=O)NC4CCN(C)CC4)cc3OC)nc2N1C1CCCC1
Summary of the method: (§1)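 K562 cells at 2×10^6 cells/mL were given 10 μM compound for 30 min. Aliquots then went through 3 min of heating across 48°C-58°C, were pooled, and were extracted in PBS with 0.5% NP-40 at 4°C, and the supernatant after 21,000xg for 90 min was quantified by TMTpro 16plex LC-MS/MS with channel sums equalised. Thermal stability relative to control samples, from duplicates, is given as log2 fold change.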

volasertib = compound: CC[C@@H]1C(=O)N(C)c2cnc(Nc3ccc(C(=O)N[C@H]4CC[C@H](N5CCN(CC6CC6)CC5)CC4)cc3OC)nc2N1C(C)C [volasertib]
Summary of the method: as §1

[2] = compound: CC[C@H](C)N1C=C(C2=C(C=C(C=C21)C3=CN=C(C=C3)N4CCNCC4)C(=O)NCC5=C(C=C(NC5=O)C)C)C
Summary of the method: as §1

epoxomicin = compound: CC[C@H](C)[C@@H](C(=O)N[C@@H]([C@@H](C)O)C(=O)N[C@@H](CC(C)C)C(=O)[C@]1(CO1)C)NC(=O)[C@H]([C@@H](C)CC)N(C)C(=O)C [epoxomicin]
Summary of the method: as §1

[3] = compound: CCn1c(C(=O)N(C2CC2)C2CC2)cc2c3c(ncn3C)c(Nc3cc(C)n(C)n3)nc21
Summary of the method: as §1

[4] = compound: CCn1cc(-c2ccnc3[nH]c(-c4cccc(CN(C)C)c4)cc23)c(-c2ccc(NC(=O)N(C)C)cc2)n1
Summary of the method: as §1

[5] = compound: CN(C)CC(=O)Nc1ccc2[nH]c(=O)c3ccccc3c2c1
Summary of the method: as §1

rosiglitazone = compound: CN(CCOC1=CC=C(C=C1)C[C@H]2C(=O)NC(=O)S2)C3=CC=CC=N3 (racemic) [rosiglitazone]
Summary of the method: as §1

[6] = compound: CN1C2=C(C3=C1C(=O)N(N=C3)CC4=CC(=CC=C4)N)SC(=C2)S(=O)C
Summary of the method: as §1

[7] = compound: CN1CCC(CNc2ccc3ncc(-c4cccc(OC(F)(F)F)c4)n3n2)CC1
Summary of the method: as §1

saracatinib = compound: CN1CCN(CCOc2cc(OC3CCOCC3)c3c(Nc4c(Cl)ccc5c4OCO5)ncnc3c2)CC1 [saracatinib]
Summary of the method: as §1

sotrastaurin = compound: CN1CCN(c2nc(C3=C(c4c[nH]c5ccccc45)C(=O)NC3=O)c3ccccc3n2)CC1 [sotrastaurin]
Summary of the method: as §1

Tubastatin A = compound: CN1CCc2c(c3ccccc3n2Cc2ccc(C(=O)NO)cc2)C1 [Tubastatin A]
Summary of the method: as §1

[8] = compound: CNC(=O)C1=CC=CC=C1NC2=NC(=NC=C2Cl)NC3=C(C=C(C=C3)N4CCOCC4)OC
Summary of the method: as §1

defactinib = compound: CNC(=O)c1ccc(Nc2ncc(C(F)(F)F)c(NCc3nccnc3N(C)S(C)(=O)=O)n2)cc1 [defactinib]
Summary of the method: as §1

rucaparib = compound: CNCc1ccc(-c2[nH]c3cc(F)cc4c3c2CCNC4=O)cc1 [rucaparib]
Summary of the method: as §1

[9] = compound: CNc1nc(-c2ccc3c(N)n[nH]c3c2)cc(N2C[C@@H](C(=O)NC3CCCCC3)CC[C@H]2C)n1
Summary of the method: as §1

encorafenib = compound: COC(=O)N[C@@H](C)CNc1nccc(-c2cn(C(C)C)nc2-c2cc(Cl)cc(NS(C)(=O)=O)c2F)n1 [encorafenib]
Summary of the method: as §1

[10] = compound: COC(=O)[C@H](CCSC)NC(=O)C1=C(C=C(C=C1)NC[C@H](CS)N)C2=CC=CC=C2
Summary of the method: as §1

alvocidib = compound: CN1CC[C@H](c2c(O)cc(O)c3c(=O)cc(-c4ccccc4Cl)oc23)[C@H](O)C1 [alvocidib]
Summary of the method: as §1

Measured: log2 fold change

COX7C (UniProt P15954)
inactive: [1] 0.035 | volasertib -0.163 | [2] -0.114 | epoxomicin 0.203 | [3] -0.01 | [4] 0.095 | [5] -0.058 | rosiglitazone -0.025 | [6] -0.026 | [7] -0.052 | saracatinib 0.026 | sotrastaurin 0.028 | Tubastatin A 0.03 | [8] 0.007 | defactinib 0.031 | rucaparib 0.011 | [9] -0.054 | encorafenib -0.06 | [10] 0.047

CD63 (UniProt P08962)
UniProt P08962, sequence (P08962 whole entry, looked up): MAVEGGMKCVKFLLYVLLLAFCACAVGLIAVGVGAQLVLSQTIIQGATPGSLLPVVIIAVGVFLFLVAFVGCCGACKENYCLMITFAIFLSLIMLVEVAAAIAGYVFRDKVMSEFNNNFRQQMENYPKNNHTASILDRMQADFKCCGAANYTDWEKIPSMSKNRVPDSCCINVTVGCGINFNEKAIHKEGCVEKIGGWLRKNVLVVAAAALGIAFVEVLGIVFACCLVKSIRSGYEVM
inactive: [1] -0.013 | volasertib 0.048 | [2] -0.013 | epoxomicin -0.019 | [3] 0.017 | [4] 0.06 | [5] 0.01 | rosiglitazone 0.04 | [6] 0.012 | [7] 0.018 | saracatinib 0.021 | sotrastaurin 0.017 | alvocidib 0.01 | Tubastatin A -0.005 | [8] 0 | defactinib -0.006 | rucaparib -0.018 | [9] -0.01 | encorafenib 0.049 | [10] 0.015

CLTB (UniProt P09497)
inactive: [1] 0.099 | volasertib 0.134 | [2] -0.102 | epoxomicin 0.032 | [3] 0.001 | [4] -0.006 | [5] -0.024 | rosiglitazone -0.013 | [6] -0.064 | [7] 0.106 | saracatinib 0.064 | sotrastaurin 0.017 | alvocidib 0.078 | Tubastatin A -0.019 | [8] -0.034 | defactinib 0.063 | rucaparib -0.039 | [9] -0.009 | encorafenib -0.014 | [10] 0.031

CASC3 (UniProt O15234)
UniProt O15234, sequence (O15234 whole entry, looked up): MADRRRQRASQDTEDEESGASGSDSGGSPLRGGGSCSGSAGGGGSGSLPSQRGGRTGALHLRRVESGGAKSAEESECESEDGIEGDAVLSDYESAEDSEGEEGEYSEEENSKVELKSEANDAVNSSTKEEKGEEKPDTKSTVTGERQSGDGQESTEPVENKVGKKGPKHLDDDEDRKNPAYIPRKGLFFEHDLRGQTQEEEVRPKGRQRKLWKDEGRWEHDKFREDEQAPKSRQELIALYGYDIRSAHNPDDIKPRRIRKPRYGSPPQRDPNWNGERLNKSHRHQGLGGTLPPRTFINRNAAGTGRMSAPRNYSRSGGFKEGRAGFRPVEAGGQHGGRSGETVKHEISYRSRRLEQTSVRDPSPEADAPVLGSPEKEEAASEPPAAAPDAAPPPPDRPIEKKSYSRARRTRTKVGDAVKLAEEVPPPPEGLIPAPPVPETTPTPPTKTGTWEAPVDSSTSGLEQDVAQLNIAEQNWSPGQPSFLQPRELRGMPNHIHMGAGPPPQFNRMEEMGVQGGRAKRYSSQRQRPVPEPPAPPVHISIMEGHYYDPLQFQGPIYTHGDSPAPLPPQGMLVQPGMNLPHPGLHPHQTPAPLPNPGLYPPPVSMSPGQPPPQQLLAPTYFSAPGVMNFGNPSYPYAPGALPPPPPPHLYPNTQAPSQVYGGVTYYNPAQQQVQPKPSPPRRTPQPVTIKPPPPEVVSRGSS
inactive: [1] 0.303 | volasertib 0.272 | [2] -0.068 | epoxomicin -0.058 | [3] 0.016 | [4] 0.087 | [5] -0.081 | rosiglitazone 0.015 | [6] 0.102 | [7] 0.02 | saracatinib -0.015 | sotrastaurin 0.067 | Tubastatin A -0.06 | [8] 0.021 | defactinib 0.323 | rucaparib 0.158 | [9] -0.126 | encorafenib -0.089 | [10] 0.073
active: alvocidib 0.6

CNN2 (UniProt Q99439)
UniProt Q99439, sequence (Q99439 whole entry, looked up): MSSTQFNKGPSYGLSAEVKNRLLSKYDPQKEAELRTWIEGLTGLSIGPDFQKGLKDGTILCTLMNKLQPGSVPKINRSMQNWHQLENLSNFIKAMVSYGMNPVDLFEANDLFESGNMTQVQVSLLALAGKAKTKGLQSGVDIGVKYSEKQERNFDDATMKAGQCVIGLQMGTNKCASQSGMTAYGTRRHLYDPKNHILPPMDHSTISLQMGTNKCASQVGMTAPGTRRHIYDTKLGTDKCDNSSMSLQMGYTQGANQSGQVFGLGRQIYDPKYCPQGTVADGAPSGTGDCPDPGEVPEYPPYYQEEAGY
active: volasertib -0.354
inactive: [1] -0.149 | [2] 0.058 | epoxomicin 0.106 | [3] -0.044 | [4] 0.03 | [5] 0.023 | rosiglitazone 0.063 | [6] 0.012 | [7] -0.055 | saracatinib 0.004 | sotrastaurin -0.161 | alvocidib -0.024 | Tubastatin A 0 | [8] -0.003 | defactinib -0.087 | rucaparib -0.008 | [9] -0.077 | encorafenib 0.023 | [10] 0

CDC25B isoform 4 (UniProt P30305)
UniProt P30305, sequence (P30305 whole entry, looked up): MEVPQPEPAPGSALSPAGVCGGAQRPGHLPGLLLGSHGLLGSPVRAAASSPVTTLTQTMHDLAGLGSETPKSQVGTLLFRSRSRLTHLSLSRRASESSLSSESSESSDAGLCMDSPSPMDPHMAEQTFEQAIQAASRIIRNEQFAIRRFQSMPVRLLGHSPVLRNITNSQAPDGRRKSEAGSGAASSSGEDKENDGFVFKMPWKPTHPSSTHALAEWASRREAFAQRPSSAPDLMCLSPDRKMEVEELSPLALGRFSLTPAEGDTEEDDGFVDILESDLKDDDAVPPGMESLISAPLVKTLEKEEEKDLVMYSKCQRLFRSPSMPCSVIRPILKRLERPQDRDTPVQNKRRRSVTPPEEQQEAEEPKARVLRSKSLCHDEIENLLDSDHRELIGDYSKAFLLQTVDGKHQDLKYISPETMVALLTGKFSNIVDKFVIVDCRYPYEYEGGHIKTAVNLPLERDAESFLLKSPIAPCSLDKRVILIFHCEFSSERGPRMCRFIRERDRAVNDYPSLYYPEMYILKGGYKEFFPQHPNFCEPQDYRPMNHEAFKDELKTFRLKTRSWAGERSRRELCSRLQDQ
inactive: [1] -0.003 | volasertib -0.049 | [2] -0.266 | epoxomicin 0.1 | [3] -0.031 | [4] -0.092 | [5] -0.021 | rosiglitazone -0.012 | [7] -0.081 | sotrastaurin -0.018 | alvocidib -0.031 | [8] -0.019 | defactinib -0.25 | rucaparib 0.054 | encorafenib -0.059 | [10] 0.087

CCDC9 (UniProt Q9Y3X0)
UniProt Q9Y3X0, sequence (Q9Y3X0 whole entry, looked up): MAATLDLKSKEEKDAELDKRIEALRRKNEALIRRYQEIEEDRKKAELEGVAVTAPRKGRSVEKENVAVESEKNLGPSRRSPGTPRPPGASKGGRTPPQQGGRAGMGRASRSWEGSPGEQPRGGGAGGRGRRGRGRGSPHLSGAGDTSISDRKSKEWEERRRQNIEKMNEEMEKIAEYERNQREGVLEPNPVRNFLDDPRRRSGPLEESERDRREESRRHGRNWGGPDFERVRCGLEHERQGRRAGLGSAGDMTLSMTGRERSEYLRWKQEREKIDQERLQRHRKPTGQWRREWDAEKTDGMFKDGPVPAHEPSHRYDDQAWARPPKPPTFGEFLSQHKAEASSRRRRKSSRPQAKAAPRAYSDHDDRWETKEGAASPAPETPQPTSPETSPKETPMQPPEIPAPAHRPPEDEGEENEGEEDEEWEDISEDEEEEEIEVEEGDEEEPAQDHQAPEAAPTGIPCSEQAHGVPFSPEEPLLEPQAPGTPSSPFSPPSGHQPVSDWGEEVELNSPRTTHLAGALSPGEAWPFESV
inactive: [1] 0.081 | volasertib 0.127 | [2] -0.051 | epoxomicin -0.018 | [3] 0.032 | [4] 0.051 | [5] 0.002 | rosiglitazone 0.021 | [6] 0.025 | [7] 0.009 | saracatinib 0.023 | sotrastaurin 0.077 | alvocidib 0.192 | Tubastatin A -0.046 | [8] -0.038 | defactinib 0.148 | rucaparib 0.116 | [9] -0.031 | encorafenib -0.021 | [10] 0.004

CCDC82 (UniProt Q8N4S0)
active: volasertib -0.349
inactive: [1] -0.062 | [2] -0.018 | epoxomicin 0.143 | [3] -0.057 | [5] 0.001 | rosiglitazone 0 | [6] -0.069 | saracatinib 0 | alvocidib -0.065 | Tubastatin A 0.102 | [8] 0.03 | defactinib -0.09 | rucaparib -0.069 | [9] -0.139 | encorafenib 0.021 | [10] -0.037

CDK17 isoform 2 (UniProt Q00537)
active: alvocidib 0.602
inactive: [1] -0.153 | volasertib -0.079 | epoxomicin 0.07 | [3] 0.032 | [4] -0.012 | [5] 0.046 | rosiglitazone 0.038 | [6] 0.022 | [7] 0.051 | saracatinib 0.008 | sotrastaurin -0.036 | [8] -0.017 | defactinib 0.11 | rucaparib 0.494 | [9] 0.06 | encorafenib -0.027 | [10] 0.014

CCNT2 (UniProt O60583)
inactive: [1] 0.035 | volasertib -0.096 | [2] 0.056 | epoxomicin 0.004 | [4] -0.084 | [6] 0.023 | [7] -0.101 | saracatinib -0.016 | sotrastaurin -0.372 | Tubastatin A 0.157 | rucaparib -0.112 | [9] 0.04 | encorafenib 0.119

CFAP58 (UniProt Q5T655)
UniProt Q5T655, sequence (Q5T655 whole entry, looked up): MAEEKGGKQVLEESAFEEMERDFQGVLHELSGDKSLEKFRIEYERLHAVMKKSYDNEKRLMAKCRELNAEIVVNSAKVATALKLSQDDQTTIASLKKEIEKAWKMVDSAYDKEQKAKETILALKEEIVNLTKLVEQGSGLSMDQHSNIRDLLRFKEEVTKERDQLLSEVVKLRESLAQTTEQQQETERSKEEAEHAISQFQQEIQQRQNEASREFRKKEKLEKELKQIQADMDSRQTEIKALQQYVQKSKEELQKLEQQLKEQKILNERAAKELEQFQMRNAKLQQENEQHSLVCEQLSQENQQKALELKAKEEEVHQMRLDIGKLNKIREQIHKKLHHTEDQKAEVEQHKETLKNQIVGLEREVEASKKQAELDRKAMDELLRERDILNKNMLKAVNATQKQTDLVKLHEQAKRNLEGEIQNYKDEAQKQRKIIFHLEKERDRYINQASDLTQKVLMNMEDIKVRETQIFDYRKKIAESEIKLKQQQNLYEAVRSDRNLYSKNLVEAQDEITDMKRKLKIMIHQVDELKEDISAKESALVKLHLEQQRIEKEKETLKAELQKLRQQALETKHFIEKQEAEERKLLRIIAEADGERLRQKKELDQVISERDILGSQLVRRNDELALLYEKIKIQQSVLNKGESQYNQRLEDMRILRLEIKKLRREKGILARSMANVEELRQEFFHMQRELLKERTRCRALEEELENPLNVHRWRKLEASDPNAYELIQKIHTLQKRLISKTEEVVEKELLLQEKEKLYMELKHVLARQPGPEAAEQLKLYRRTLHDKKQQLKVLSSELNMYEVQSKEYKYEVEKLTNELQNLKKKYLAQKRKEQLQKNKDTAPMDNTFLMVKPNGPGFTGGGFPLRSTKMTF
inactive: [1] -0.353 | volasertib -0.04 | [4] -0.112 | [7] -0.272 | encorafenib 0.265
active: rucaparib -1.21

C6orf120 (UniProt Q7Z4R8)
inactive: [1] 0.066 | volasertib -0.101 | [2] 0.019 | [3] 0.095 | [5] -0.155 | rosiglitazone 0.06 | [6] -0.245 | saracatinib -0.097 | sotrastaurin 0.008 | Tubastatin A 0.041 | [8] -0.145 | defactinib 0.024 | rucaparib 0.127 | [9] 0.041 | encorafenib 0.074 | [10] -0.045

CHAF1A (UniProt Q13111)
UniProt Q13111, sequence (Q13111 whole entry, looked up): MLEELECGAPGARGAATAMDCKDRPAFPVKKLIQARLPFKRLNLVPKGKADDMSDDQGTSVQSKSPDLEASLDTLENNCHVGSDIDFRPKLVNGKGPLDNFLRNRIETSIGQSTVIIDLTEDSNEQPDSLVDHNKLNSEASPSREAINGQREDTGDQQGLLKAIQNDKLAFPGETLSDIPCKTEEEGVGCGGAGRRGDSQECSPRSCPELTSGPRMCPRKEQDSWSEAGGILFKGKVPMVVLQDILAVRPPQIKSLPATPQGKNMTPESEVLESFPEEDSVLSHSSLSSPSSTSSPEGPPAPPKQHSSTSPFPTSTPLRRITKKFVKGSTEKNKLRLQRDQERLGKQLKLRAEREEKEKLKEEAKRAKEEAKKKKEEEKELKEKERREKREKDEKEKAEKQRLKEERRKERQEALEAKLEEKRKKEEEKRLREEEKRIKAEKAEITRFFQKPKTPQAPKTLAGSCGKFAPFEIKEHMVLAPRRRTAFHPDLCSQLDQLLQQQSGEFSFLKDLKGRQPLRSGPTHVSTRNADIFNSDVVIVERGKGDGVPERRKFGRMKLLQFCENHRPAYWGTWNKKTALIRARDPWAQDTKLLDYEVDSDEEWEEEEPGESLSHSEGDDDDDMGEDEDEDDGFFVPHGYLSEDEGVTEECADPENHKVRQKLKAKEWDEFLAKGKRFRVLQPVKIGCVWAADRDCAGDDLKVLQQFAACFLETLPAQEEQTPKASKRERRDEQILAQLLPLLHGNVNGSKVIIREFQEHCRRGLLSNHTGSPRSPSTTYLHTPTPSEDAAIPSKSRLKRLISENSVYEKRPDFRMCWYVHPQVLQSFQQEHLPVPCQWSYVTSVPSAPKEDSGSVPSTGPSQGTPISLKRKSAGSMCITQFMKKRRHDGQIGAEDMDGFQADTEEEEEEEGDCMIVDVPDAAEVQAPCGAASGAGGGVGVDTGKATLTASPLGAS
inactive: [1] 0.025 | volasertib -0.021 | [2] 0.036 | epoxomicin -0.039 | [3] -0.078 | [4] 0.064 | rosiglitazone -0.018 | [6] 0.158 | [7] 0.051 | saracatinib 0.008 | sotrastaurin 0.004 | alvocidib 0.041 | [8] 0.133 | rucaparib 0.198 | [9] -0.125 | encorafenib 0.094

CKS2 (UniProt P33552)
inactive: [1] 0.01 | volasertib -0.044 | [2] 0.029 | [4] -0.23 | rosiglitazone 0.028 | [6] 0.023 | saracatinib -0.044 | Tubastatin A 0.031 | rucaparib 0.025 | [9] -0.101 | encorafenib 0.078
active: [7] 0.594

CLASP2 (UniProt O75122)
inactive: [1] -0.104 | volasertib -0.123 | [2] 0.083 | [3] -0.038 | rosiglitazone 0.166 | alvocidib -0.069 | [8] 0 | rucaparib 0 | encorafenib 0.098

C19orf54 (UniProt Q5BKX5)
UniProt Q5BKX5, sequence (Q5BKX5 whole entry, looked up): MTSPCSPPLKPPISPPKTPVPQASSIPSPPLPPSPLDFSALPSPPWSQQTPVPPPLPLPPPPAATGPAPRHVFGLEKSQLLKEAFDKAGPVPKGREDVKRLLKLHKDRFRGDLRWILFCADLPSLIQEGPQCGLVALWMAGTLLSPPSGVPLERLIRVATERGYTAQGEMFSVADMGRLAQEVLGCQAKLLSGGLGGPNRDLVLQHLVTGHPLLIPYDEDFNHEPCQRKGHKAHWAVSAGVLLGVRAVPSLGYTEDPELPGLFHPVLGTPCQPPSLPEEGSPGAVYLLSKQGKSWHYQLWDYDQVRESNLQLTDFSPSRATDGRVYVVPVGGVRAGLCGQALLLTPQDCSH
inactive: [1] 0.054 | volasertib -0.06 | epoxomicin 0.094 | [3] -0.152 | [4] 0.056 | [5] 0.036 | [6] -0.177 | [7] -0.141 | saracatinib 0.049 | sotrastaurin -0.221 | alvocidib 0.178 | Tubastatin A 0.092 | [8] 0.002 | defactinib -0.136 | rucaparib 0.255 | [9] -0.108 | encorafenib 0.005 | [10] -0.031

CORO2A (UniProt Q92828)
inactive: [1] 0.164 | volasertib -0.075 | [2] 0.01 | [3] -0.016 | [4] 0 | [5] -0.038 | rosiglitazone 0.011 | [6] -0.022 | [7] -0.096 | saracatinib 0.016 | sotrastaurin 0.015 | alvocidib -0.021 | Tubastatin A -0.055 | [8] 0.053 | defactinib -0.015 | rucaparib -0.266 | [9] -0.097 | encorafenib 0.21 | [10] -0.028

COPS3 isoform 2 (UniProt Q9UNS2)
UniProt Q9UNS2, sequence (Q9UNS2 whole entry, looked up): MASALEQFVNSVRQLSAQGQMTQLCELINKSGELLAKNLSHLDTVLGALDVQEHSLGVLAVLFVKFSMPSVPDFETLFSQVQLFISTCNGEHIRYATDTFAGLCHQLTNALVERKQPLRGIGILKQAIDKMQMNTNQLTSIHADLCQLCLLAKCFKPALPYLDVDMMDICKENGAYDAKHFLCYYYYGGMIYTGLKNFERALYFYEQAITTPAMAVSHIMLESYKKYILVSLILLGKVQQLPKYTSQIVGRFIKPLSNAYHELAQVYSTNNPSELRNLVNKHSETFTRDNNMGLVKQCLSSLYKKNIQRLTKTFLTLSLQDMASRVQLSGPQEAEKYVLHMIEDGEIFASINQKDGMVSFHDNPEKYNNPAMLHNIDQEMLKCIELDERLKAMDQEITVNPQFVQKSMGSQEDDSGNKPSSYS
inactive: [1] 0.079 | volasertib 0.031 | [2] 0.001 | epoxomicin 0.059 | [4] -0.075 | [5] -0.165 | rosiglitazone -0.046 | [7] -0.124 | sotrastaurin 0.134 | Tubastatin A -0.005 | defactinib 0.109 | rucaparib -0.055 | encorafenib -0.041 | [10] 0.059

CRLS1 (UniProt Q9UJA2)
inactive: [1] 0.029 | volasertib 0.026 | [2] 0.001 | [3] -0.024 | [4] 0.052 | [5] -0.024 | [6] -0.006 | [7] 0.09 | saracatinib 0.144 | sotrastaurin -0.282 | alvocidib 0.02 | Tubastatin A -0.079 | [8] 0.043 | defactinib -0.088 | rucaparib -0.088 | [9] -0.052 | encorafenib 0.004 | [10] 0.067

CRTC2 (UniProt Q53ET0)
inactive: [1] 0.014 | volasertib 0.016 | [2] 0.061 | epoxomicin 0.098 | [3] -0.023 | [5] -0.009 | rosiglitazone -0.043 | sotrastaurin -0.09 | Tubastatin A -0.031 | [8] -0.269 | defactinib -0.218 | rucaparib 0.053 | encorafenib -0.026 | [10] -0.103

— the supplement of paper PMC10849652
